In PubChem BioAssay AID2417 (National Center for Advancing Translational Sciences (NCATS), 2010) one finds activity change (PNC), negative = inhibition data, which are given here for 95 compounds.

Out of some 140,000 compounds screened, about 4,300 (3.1%) were called active. Inconclusive results (about 21%) are left out. The full list was thinned out, with actives kept by preference. A number with no mark means an inactive call.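 Rule for the calls: active = readout at or below -70, meaning at least 70% loss of cells showing the perinucleolar compartment, a nuclear body marking cancer cells; inconclusive = readout between -30 and a set limit; inactive = the rest.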

The nature of this test: High Content Assay for Compounds that inhibit the Assembly of the Perinucleolar Compartment.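 Note: plate controls were DMSO wells for no effect and camptothecin positive control wells for full effect.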 The settings on record: PC3M PTB-GFP, PNC prevalence imaging, 16 h; at 10 µM; stronger effect = lower value. In a few lines: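 Compounds are pinned in duplicate onto adhered PC3M cells stably expressing GFP-tagged PTB and incubated 16 h at 37 C. Cells are then fixed, nuclei stained with Hoechst, and PNC-positive cells counted.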
Consider `N#C/C(C(=O)N1CCOCC1)=C1/SC(Cc2ccc(F)cc2)C(=O)N1c1ccccc1` (stereo not given), for which the activity change (PNC), negative = inhibition was 2.9%.
For the compound `Cc1ccc(CNC(=O)C2CC(c3ccccc3[N+](=O)[O-])=NO2)o1` (stereo not given), the activity change (PNC), negative = inhibition is -9.83%.
Turning to `C/C(=N/NS(=O)(=O)c1ccccc1)c1ccc(NC(=O)C(F)(F)F)cc1`, the activity change (PNC), negative = inhibition was 8.62%.
Regarding `COc1cc(/C=C(/NC(=O)c2ccc(Cl)cc2Cl)C(=O)O)cc(OC)c1OC`, the activity change (PNC), negative = inhibition is -21.4%.
Regarding `CCOC(=O)N1CCN(C(=O)C2CCN(Cc3ccc(OC)cc3OC)CC2)CC1`, the activity change (PNC), negative = inhibition was 33.2%.
With `CC(=O)Nc1ccc(S(=O)(=O)NCC(=O)OCc2cc(=O)oc3ccc4ccccc4c23)cc1`, the activity change (PNC), negative = inhibition is -24.6%.
On to `COc1ccc(N(C(=O)c2ccc(C)cc2)S(=O)(=O)c2cccs2)cc1`, for which the activity change (PNC), negative = inhibition was 19.1%.
Then `O=C(Oc1ccccc1C(=S)N1CCCCC1)c1cc([N+](=O)[O-])cc([N+](=O)[O-])c1`, with -100% (active); and `O=C1OC(c2ccc(Cl)cc2)=N/C1=C\c1cccnc1`, with 41.2%.
`Cc1ccc(S(=O)(=O)N(C)C)cc1NC(=O)COC(=O)c1c(C)noc1C`: the activity change (PNC), negative = inhibition is -21.3%.
Consider `S=C(NCCc1ccccc1)NCC1CCCO1` (stereo not given), for which the activity change (PNC), negative = inhibition is -9.43%.
As for `O=C(COC(=O)/C=C/c1ccc(S(=O)(=O)N2CCCCCC2)cc1)NCc1ccccc1Cl`, the activity change (PNC), negative = inhibition is 0.0752%.
Turning to `CCOC(=O)c1c(C)[nH]c(=S)c(C#N)c1-c1ccccc1`, the activity change (PNC), negative = inhibition was 32.4%.
With `Cc1nc2ccccc2nc(C)c1=NOCc1ccc(Cl)cc1Cl`, the activity change (PNC), negative = inhibition was -24.9%.
Take `Cc1ccc(S(=O)(=O)N(NC2=NS(=O)(=O)c3ccccc32)C(=O)c2ccccc2)cc1`: the activity change (PNC), negative = inhibition was 35.5%.
Take `C/C=C/c1ccc(OCCOc2ccc(C=O)cc2OC)c(OC)c1`: the activity change (PNC), negative = inhibition is -108% (active).
In the case of `CCCc1nc2c([nH]1)C(c1cccnc1)C(C#N)=C(N)O2` (stereo not given), the activity change (PNC), negative = inhibition is 7.34%.
As to `Cc1nn(Cc2ccccc2Cl)c(C)c1NC(=O)Cn1nc([N+](=O)[O-])c(Cl)c1C`, the activity change (PNC), negative = inhibition was 29.3%.
Then `COc1ccc(NC(=O)CN2CCN(S(=O)(=O)c3ccc(F)cc3)CC2)cc1Cl`, with -123% (active); and `Cn1cc([N+](=O)[O-])c(C(=O)Nc2cnn(Cc3ccc(F)cc3)c2)n1`, with -17%; and `Cc1ccc(C(=O)COC(=O)CCCC(=O)NC2CCCCC2)cc1[N+](=O)[O-]`, with 17%.
Then `O=C(Nc1cccc(S(=O)(=O)N2CCCCC2)c1)c1ccc2c(c1)OCO2`, with -20.4%; and `Cc1ccc2nsnc2c1NC(=O)c1ccccc1[N+](=O)[O-]`, with -1.05%; and `Cc1ccc2c(Cl)c(C(=O)NCCCn3ccnc3)sc2c1`, with -3.58%.
With `Nc1nc(SCC(=O)NCCN2CCOCC2)nc2sc3c(c12)CCC3`, the activity change (PNC), negative = inhibition was 3.5%.
Consider `O=C(CSc1ccccn1)Nc1nc2c(ccc3ccccc32)s1`, for which the activity change (PNC), negative = inhibition was 41.9%.
Take `CC(=O)Nc1ccc(S(=O)(=O)N2CCN(c3ccc([N+](=O)[O-])c(NCCN4CCOCC4)c3)CC2)cc1`: the activity change (PNC), negative = inhibition was -13.1%.
In the case of `O=C(/C=C/c1ccccc1[N+](=O)[O-])NCC1CCCO1` (stereo not given), the activity change (PNC), negative = inhibition is 58.9%.
Consider `CCOc1ccc2[nH]c(=O)c(CN(Cc3nnnn3CCc3ccccc3)CC3CCCO3)cc2c1` (stereo not given), for which the activity change (PNC), negative = inhibition is -100% (active).
On to `Cc1ccc(OCCOCCOc2ccc(Br)cc2/C=N\NC(=O)c2ccncc2)cc1`, for which the activity change (PNC), negative = inhibition was -9.62%.
In the case of `CC(=O)NC(Cc1ccccc1)C(=O)NC1CCN(c2ncccc2[N+](=O)[O-])CC1` (stereo not given), the activity change (PNC), negative = inhibition was 23.2%.
For `O=C(CSCc1ccc(Cl)cc1)N1CCCCC1`, the activity change (PNC), negative = inhibition was 0.451%.
On to `FC(F)(F)c1cc(-c2ccco2)nc(N2CCOCC2)n1`, for which the activity change (PNC), negative = inhibition was 27.9%.
Consider `CC(=O)NNC1=Nc2ccccc2N(C)C(C)C1` (stereo not given), for which the activity change (PNC), negative = inhibition was 41.2%.
As to `CCn1c(/C=N/NC(=O)c2ccc(OC)cc2)nc2ccccc21`, the activity change (PNC), negative = inhibition was 27.2%.
With `CCNc1nc(NC(C)C)nc(OCCOC(=O)c2ccccc2)n1`, the activity change (PNC), negative = inhibition is -100% (active).
Turning to `CC(C)=C(NC(=O)c1ccccc1)C(=O)N/N=C(\C)c1ccccc1O`, the activity change (PNC), negative = inhibition is 6.63%.
With `CC(C)(C)c1cc(C(=O)NCc2cccnc2)ccn1`, the activity change (PNC), negative = inhibition was 47.5%.
For the compound `COc1ccc(NC(=O)c2ccc(C#CC(C)(C)O)cc2)cc1`, the activity change (PNC), negative = inhibition was -12.4%.
For `COc1cc(NC(=O)Nc2ccc(C)cc2)cc([N+](=O)[O-])c1`, the activity change (PNC), negative = inhibition was -87.1% (active).
In the case of `O=C(CCCN1C(=O)C2C3C=CC(C3)C2C1=O)N1CCN(c2ccccc2)CC1` (stereo not given), the activity change (PNC), negative = inhibition was -106% (active).
For `NC(=O)c1sc2nc3c(c(-c4ccccc4)c2c1N)CCC3`, the activity change (PNC), negative = inhibition was -100% (active).
Then `O=C(CCc1ccccc1)Nc1nn[nH]n1`, with 50.3%.
As to `O=C(Cc1cccs1)Nc1cccc(-c2nc3ccccc3[nH]2)c1`, the activity change (PNC), negative = inhibition is 3.35%.
Turning to `COCCCN(C(=S)Nc1c(C)cc(C)cc1C)C(C)c1ccncc1` (stereo not given), the activity change (PNC), negative = inhibition was -82.2% (active).
The result for `COc1ccc(C)cc1NC(=O)C(Sc1ccccc1)c1ccccc1` (stereo not given) reads -2.98%.
Turning to `CCc1cccc(CC)c1NC(=O)COc1ccccc1C(=O)c1cc(C#N)c(=O)n(C2CCCCC2)c1`, the activity change (PNC), negative = inhibition was -12.2%.
For `Cc1ccccc1N1CCN(CCCOc2ccc3c(C)cc(=O)oc3c2)CC1`, the activity change (PNC), negative = inhibition was -23.3%.
As for `CC(=O)c1ccc(NC(=O)N[C@@H](Cc2ccccc2)C(=O)O)cc1`, the activity change (PNC), negative = inhibition is 64.7%.
Regarding `O=C1/C(=C\c2ccccc2Cl)SC(=S)N1CCC(=O)N1CCCc2ccccc21`, the activity change (PNC), negative = inhibition was 47.3%.
Then `Cc1ccc(NC(=O)Cn2cccc2C2=NC(c3ccccc3)CO2)c(C)c1` (stereo not given), with 17.1%; and `CCOC(=O)c1sc(NC(=O)COc2ncnc3ccccc23)c(C(=O)OCC)c1C`, with -95.9% (active); and `COc1ccc(CCNC(=O)COC(=O)C2CCCCC2)cc1`, with 43.3%.
Take `CCC(=O)Nc1c(S(=O)(=O)c2ccccc2)c2nc3ccccc3nc2n1Cc1ccccc1`: the activity change (PNC), negative = inhibition was 8.42%.
For the compound `Cc1nc(-c2ccc(NC(=O)c3cccs3)cc2)cs1`, the activity change (PNC), negative = inhibition was 20.4%.
Consider `CC1=C(C(=O)Nc2ccccc2)C(c2cccs2)C(C#N)=C(SCC#N)N1` (stereo not given), for which the activity change (PNC), negative = inhibition is -107% (active).
Consider `O=C(COc1ncnc2c(Cl)cc(Cl)cc12)N1CCN(S(=O)(=O)c2ccccc2)CC1`, for which the activity change (PNC), negative = inhibition was 25.7%.
Consider `Cc1ccc(C(C)(C)C)c(OCCCCN2CCCC2)c1`, for which the activity change (PNC), negative = inhibition was -12.5%.
Turning to `CCOC(=O)C1=C(C)NC(C)=C(C(=O)OCC)C1C1=COCCO1`, the activity change (PNC), negative = inhibition was 12%.
On to `COc1ccccc1N1CCN(C(=O)c2cc(-c3ccc(Cl)c(Cl)c3)on2)CC1`, for which the activity change (PNC), negative = inhibition is 321%.
Turning to `COc1ccccc1N1CCN(C(=O)c2cc(-c3ccc(Br)cc3)on2)CC1`, the activity change (PNC), negative = inhibition was 15.5%.
As for `COC(=O)c1ccccc1NS(=O)(=O)c1ccc2[nH]c(=O)[nH]c2c1`, the activity change (PNC), negative = inhibition is -18.2%.
Take `Cc1ccc(S(=O)(=O)NCc2csc(C)n2)c(C)c1`: the activity change (PNC), negative = inhibition was 36.5%.
`CCC1(CC)Cc2ccccc2-c2nc3ccccc3c(=O)n21`: the activity change (PNC), negative = inhibition is 35.3%.
For the compound `Cc1cccc(NC(=O)/C=C/c2ccc3c(c2)OCO3)n1`, the activity change (PNC), negative = inhibition is 46%.
Turning to `CC(=O)NC1=NN(C(C)=O)C(C)(c2ccc(C)cc2)S1` (stereo not given), the activity change (PNC), negative = inhibition is 54.1%.
The result for `O=C(/C=C/c1c(Cl)cccc1Cl)NCc1ccccc1` reads -1.54%.
For the compound `O=S(=O)(c1ccc(F)cc1)N1CCN(C(=S)NCc2ccco2)CC1`, the activity change (PNC), negative = inhibition was 8.43%.
Turning to `O=C(NC(=S)N1CCN(Cc2ccccc2)CC1)c1ccccc1`, the activity change (PNC), negative = inhibition was -17%.
Consider `COc1cccc2c(C)c(C(=O)O)[nH]c12`, for which the activity change (PNC), negative = inhibition is -100% (active).
As for `C=CCn1c(SCc2csc(C)n2)nc2scc(-c3ccc(C)o3)c2c1=O`, the activity change (PNC), negative = inhibition is -99.5% (active).
With `COC(=O)c1sccc1NC(=O)c1cc(OC)c(OC)c(OC)c1`, the activity change (PNC), negative = inhibition is 81.2%.
For the compound `COc1ccc(C2CC(=O)Nc3cc(C)c(C)cc32)c(OC)c1OC` (stereo not given), the activity change (PNC), negative = inhibition is -26.4%.
The result for `COc1ccc(/C=C(\C#N)C(=O)NCCCn2ccnc2)cc1` reads 60.5%.
For `O=C(NC1CC1)c1cccc(Br)c1`, the activity change (PNC), negative = inhibition was 8.13%.
Regarding `N#CCOc1ccc(C2=NO[C@@H]3[C@@H]4C[C@@H]([C@H]5C(=O)N(c6ccc7c(c6)OCO7)C(=O)[C@@H]45)[C@H]23)cc1`, the activity change (PNC), negative = inhibition is -91.1% (active).
Consider `COc1ccc(S(=O)(=O)N2CCC(C(=O)N3CCOCC3)CC2)cc1OC`, for which the activity change (PNC), negative = inhibition is -7.88%.
As to `CNC(=O)/C(C#N)=C/c1c(F)cccc1Cl`, the activity change (PNC), negative = inhibition was 52.2%.
Then `CCc1ccc(C2C(C#N)=C(N)Oc3n[nH]c(CC(=O)OC)c32)cc1` (stereo not given), with 18.8%.
In the case of `CCOc1cccc(-n2nnnc2-c2ccc(OC)cc2)c1`, the activity change (PNC), negative = inhibition is -83.5% (active).
With `CCOc1ccc(NC(=O)Nc2cc(C)ccc2OC)cc1`, the activity change (PNC), negative = inhibition is -3.12%.
Turning to `O=C(NCc1ccccc1Cl)C1CCC(CNc2c(N3CCCCC3)c(=O)c2=O)CC1` (stereo not given), the activity change (PNC), negative = inhibition was 42.7%.
Consider `Cc1ccc(SC(=O)COc2ccc(C)c(C)c2)cc1`, for which the activity change (PNC), negative = inhibition is -106% (active).
With `COc1ccc2c(c1)C(SCC(=O)NCc1ccccc1)CC(C)(C)O2` (stereo not given), the activity change (PNC), negative = inhibition was 27.2%.
In the case of `CCOc1ccc(-c2n[nH]c(=S)n2/N=C/c2cc3c(cc2[N+](=O)[O-])OCO3)cc1`, the activity change (PNC), negative = inhibition is 25.2%.
In the case of `O=C(c1cccc(C(=O)N2CCc3ccccc32)n1)N1CCc2ccccc21`, the activity change (PNC), negative = inhibition is 8.65%.
Regarding `COc1ccc(S(=O)(=O)N2CCC(C(=O)N3CCc4ccccc4C3)CC2)cc1OC`, the activity change (PNC), negative = inhibition is -84.1% (active).
Then `O=C(Cc1ccccc1)Nc1cccc(C(=O)N/N=C/c2ccco2)c1`, with -20.1%; and `COC(=O)C1C(=O)NCC1c1ccc(C)cc1` (stereo not given), with -2.49%.
Consider `Cc1cccc(N2C(=O)SC(SC(=Nc3ccccc3)Nc3ccccc3)C2=O)c1` (stereo not given), for which the activity change (PNC), negative = inhibition was 64.7%.
On to `O=C(CN1CCN(CC(=O)Nc2ccc3c(c2)OCO3)CC1)Nc1ccc(F)cc1`, for which the activity change (PNC), negative = inhibition was -20.9%.
As for `Cc1ccsc1C(=O)N/N=C/c1ccc([N+](=O)[O-])cc1`, the activity change (PNC), negative = inhibition is -4.41%.
The result for `CC(C)C(=O)NC(NC(=S)NC1CCS(=O)(=O)C1)C(Cl)(Cl)Cl` (stereo not given) reads -100% (active); that for `COc1ccc(C2CC(c3cccs3)=NN2C(=O)COC(=O)c2cc3ccccc3cc2O)cc1OC` (stereo not given), -16.9%; that for `Cc1csc(=NC(=O)c2ccccc2)n1CCO`, -9.41%.
